Reference: PubChem BioAssay (EPA / NIEHS)
Activity calls are given as the source filed them. The calls were made as follows: active = hit-call score of the fitted dose curve at least 0.9, where 1 is the maximum; inactive = score below 0.9.

assay: CCTE_Shafer_MEA_dev_inter_network_spike_interval_mean: CCTE's Neural Network Formation Assay for Mean Inter-network Spike Interval, Shafer Lab (AID 2284047);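 as to AC50: potency for a decrease in mean inter-network spike interval below DMSO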
Method: CCTE_Shafer_MEA_dev assay is conducted using Axion Biosystems 48 well microelectrode array (MEA) plates and Maestro recording system. Each well of the MEA plate contains a grid of 16 microelectrodes embedded in the culture surface. Electrically active cells, such as neurons, can be cultured over the electrodes, and electrical activity in these cells can be recorded extracellularly. The spontaneous firing of neurons is captured from each electrode on a microsecond timescale providing both temporally and spatially precise data. […] The CCTE_Shafer_MEA_dev assay uses primary cultures of rat cortical neurons. Recordings are made on days post-plating 5, 7, 9 and 12. As these cultures mature over time, neural networks develop functional activity and form cohesive networks in which electrical activity can be highly coordinated. CCTE_Shafer_MEA_dev_inter_network_spike_interval_mean is 1 of 19 assay components of the CCTE_Shafer_MEA_dev assay. It measures the average time interval between network spikes (temporally-clustered groups of actional potential firing across multiple electrodes) as the average time between peaks of consecutive network spikes during a recording in a microelectrode array (MEA) using Axion Biosystems Maestro 768 channel amplifier with the AxIS adaptive spike detector. To collapse across multiple recordings made on days post-plating 5, 7, 9 and 12, the trapezoidal area-under-the-curve of the component is calculated.Data from the assay component CCTE_Shafer_MEA_dev_inter_network_spike_interval_mean was analyzed into 1 assay endpoint. This assay endpoint, CCTE_Shafer_MEA_dev_inter_network_spike_interval_mean, was analyzed in the negative analysis fitting direction relative to DMSO as the negative control and baseline of activity. Using a type of functional reporter, gain or loss-of-signal activity can be used to understand electrical activity.
On the day prior to culture, each well was coated thoroughly with 150 uL of 0.05% polyethyleneimine (PEI, Sigma Cat P3143) in 50 mM HEPES (Sigma Cat H7523) at a pH of 8. The plate was incubated at 37C for one hour. PEI was rinsed out with 500 uL of sterile water three times. Plates were stored at 4C until the day of culture. This culture was plated at a seeding density of 1.5 x 10^5 cells/well on a 48-well MEA plate, prepared as described above. Cells were administered via a 25 uL media/laminin ([…]; Sigma Cat L2020-1MG) drop directly onto the microelectrode array, as adding the cells with the laminin results in better attachment than pre-coating with laminin. After 2 hours, an additional 475 uL of cortical media was added and the cells returned to the incubator. Exposure starts at day 0 of plating and is continued over twelve days of network development until the experiment is terminated. Cells are fed with fresh medium on DIV 5 and 9, following the recordings on those days. The entire volume of media in the well is exchanged and any vehicle or compound treatment is renewed. Complete details are found in OP-NHEERL/ISTD/SBB/TJS/2015-03-r0 (available on request, email shafer.tim@epa.gov). Measurement of the electrical activity is non-invasive, and recordings can be made from the same plate over multiple different days of the culture. In cortical neurons, this allows for the measurement of extracellular action potentials over the period during which networks form in the MEA plate.

Structure (SMILES) | outcome | AC50
Clc1ccc(C(c2ccc(Cl)cc2)C(Cl)(Cl)Cl)cc1 | inactive | –
C1=Cc2cccc3cccc1c23 | inactive | –
ClC1=C(Cl)[C@]2(Cl)[C@H]3[C@H]([C@@H]4C=C[C@H]3C4)[C@@]1(Cl)C2(Cl)Cl | inactive | –
CCNS(=O)(=O)C(F)(F)C(F)(F)C(F)(F)C(F)(F)C(F)(F)C(F)(F)C(F)(F)C(F)(F)F | inactive | –
COP(=S)(OC)SCN1C(=O)c2ccccc2C1=O | inactive | –
Nc1cc(Cl)cc(C(=O)O)c1Cl | inactive | –
Clc1ccc(C(c2ccc(Cl)cc2)C(Cl)Cl)cc1 | inactive | –
OCCOCCO | – | 24.5 µM (active)
[Cl-].[Cl-].[Hg+2] | inactive | –
CN(C)[C@@H]1C(=O)C(C(N)=O)=C(O)[C@@]2(O)C(=O)C3=C(O)c4c(O)cccc4[C@@](C)(O)[C@H]3C[C@@H]12 | inactive | –
CC(C)(C)C(O)(CCc1ccc(Cl)cc1)Cn1cncn1 (stereo not given) | inactive | –
CNC(=O)Oc1cccc2c1OC(C)(C)C2 | inactive | –
COC(=O)Nc1nc2ccccc2[nH]1 | inactive | –
CCC[CH2][Sn]([Cl])([CH2]CCC)[CH2]CCC | – | 0.0769 µM (active)
CCCCOC(=O)c1ccccc1C(=O)OCc1ccccc1 | inactive | –
ClC1=C(Cl)C2(Cl)C3C(Cl)C=CC3C1(Cl)C2(Cl)Cl (stereo not given) | inactive | –
CC(C)COC(=O)c1ccccc1C(=O)OCC(C)C | inactive | –
O=P(OCCCl)(OCCCl)OCCCl | inactive | –
CC(C)(O)c1cnn2c(-c3ccc(F)c(-c4c(F)cccc4C#N)c3)cnc2n1 | inactive | –
[O-][Cl+]O | inactive | –
